# PubChem BioAssay
# Activity calls are given as the source filed them.
# What was measured:
# [1] = test system: Plasmodium falciparum Sir2 (PF13_0152, Sir2A); assay: pfSir2 binders on small-molecule microarrays, primary screen, biochemical, small-molecule microarray, 635 nm fluorescence (AID 1098); details: small-molecule microarray binding, fluorescence 635 nm; higher = more signal;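 also: score merges spot fluorescence intensity with its signal-to-noise ratio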
# [2] = small-molecule microarray binders of probe aDKK1, primary screen, biochemical, biotinylated probe, 635/667 nm fluorescence (AID 1099); details: higher = more signal;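 also: score merges 667nm spot fluorescence with signal to noise across triplicate slides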
# [3] = small-molecule microarray binders of probe aCHRDL2, primary screen, biochemical, biotinylated probe, 635/667 nm fluorescence (AID 1100); details: higher = more signal
# [4] = splicing luciferase reporter signal modulators, primary screen, spliceosome inhibition project, cell-based, HEK293, splice +/- reporter (AID 1101); details: luminescence, 24 h, higher = more signal, called active from +8 up or from −8 down;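 also: HEK293 cells carrying a splicing-competent luciferase reporter gene; test concentration not given here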
# [5] = target: Fibroblast growth factor 10 (Homo sapiens) (UniProt O15520); assay: FGF10 binders on small-molecule microarrays, primary screen, biochemical, small-molecule microarray, 635 nm fluorescence (AID 1102); details: FGF10 binding, fluorescence 635 nm, higher = more signal
# [6] = test system: glycogen synthase kinase-3 (GSK3A per assay name; protocol says GSK3B); assay: GSK3 binders on small-molecule microarrays, primary screen, biochemical, small-molecule microarray, 635 nm fluorescence, GSK3A (AID 1103); details: small-molecule microarray binding, fluorescence 635 nm; higher = more signal; also: the record names both GSK3A and GSK3B
# [7] = target: Epidermal growth factor receptor (Homo sapiens) (UniProt P00533); assay: EGFR binders on small-molecule microarrays, primary screen, biochemical, small-molecule microarray, 635 nm fluorescence (AID 1104); details: EGFR binding, higher = more signal;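 also: score merges 667 nm emission intensity with spot signal to noise over triplicate slides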
# [8] = target: Follistatin-related protein 3 (Homo sapiens) (UniProt O95633); assay: FSTL3 binders on small-molecule microarrays, primary screen, biochemical, small-molecule microarray, 635 nm fluorescence (AID 1105); details: FSTL3 binding, higher = more signal;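 also: score merges emission near 667 nm and signal to noise per printed spot across three slides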
# [9] = target: Dickkopf-related protein 1 (Homo sapiens) (UniProt O94907); assay: DKK1 binders on small-molecule microarrays, primary screen, biochemical, small-molecule microarray, 635 nm fluorescence scan (AID 1106); details: DKK1 binding, higher = more signal;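 also: score merges emission near 667 nm with signal to noise over three replicate slides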
# [10] = test system: Inhibin beta A chain (activin A); assay: INHBA (activin A) binders on microarrays, primary screen, biochemical, small-molecule microarray, 635 nm fluorescence scan (AID 1107); details: small-molecule microarray binding, higher = more signal;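 also: mouse activin A protein probed at 4.33 µg/mL on printed slides; score merges bound-protein fluorescence near 667 nm with spot signal-to-noise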
# [11] = test system: Human papillomavirus type 1a protein E7 (residues 44-93); assay: HPV1a E7 fragment binders on microarrays, primary screen, biochemical, small-molecule microarray, residues 44-93, 635 nm fluorescence (AID 1108); details: small-molecule microarray binding, fluorescence 635 nm; higher = more signal;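 also: E7 fragment applied at 1 µg/mL in TBST for 1 h at 4 C; score combines spot fluorescence with its signal to noise ratio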
# [12] = modulators of HCV replicon luciferase signal, primary screen, HCV replication inhibitor project, Huh7 cells, luciferase reporter (AID 1109); details: 48 h, higher = more signal;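 also: huh7 hepatoma cells harbouring a luciferase neomycin HCV replicon reporter; luciferase luminescence as measure of HCV replicon replication; test concentration not given here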
# [13] = target: Left-right determination factor 2 (Homo sapiens) (UniProt O00292); assay: LEFTY2 binders on small-molecule microarrays, primary screen, biochemical, small-molecule microarray, 635 nm fluorescence scan (AID 1110); details: LEFTY2 binding, higher = more signal
# [14] = target: Calmodulin-1 (Homo sapiens) (UniProt P0DP23); assay: CALM1 binders on microarrays, EGTA buffer, profiling panel, biochemical, small-molecule microarray, Cy5-labelled CALM1 (AID 1111); details: Cy5-CALM1 binding fluorescence, higher = more signal;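 also: labelled calmodulin applied in Tris saline Tween buffer holding calcium plus EGTA and DTT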
# [15] = target: Calmodulin-1 (Homo sapiens) (UniProt P0DP23); assay: calcium-bound CALM1 binders on microarrays, profiling panel, artefact control for SMM control-protein annotation, biochemical, small-molecule microarray, Cy5-labelled CALM1, plus calcium (AID 1112); details: Cy5-CALM1 binding fluorescence, higher = more signal;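 also: score merges spot fluorescence with signal to noise from triplicate slides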
# [16] = small-molecule microarray binders of probe aWnt5a, primary screen, biochemical, biotinylated probe, 635/667 nm fluorescence (AID 1113); details: higher = more signal;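 also: score merges 667 nm fluorescence intensity with signal-to-noise per printed feature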
# [17] = small-molecule microarray binders of probe aShh, primary screen, biochemical, biotinylated probe, 635/667 nm fluorescence (AID 1114); details: higher = more signal;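 also: probe is biotin-labelled aShh protein from a stem cell growth factor screen; measures binding of labelled protein to compounds printed on the slide; score merges feature fluorescence at 667 nm with signal-to-noise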
# [18] = small-molecule microarray binders of probe aNog, primary screen, biochemical, biotinylated probe, 635/667 nm fluorescence (AID 1115); details: higher = more signal;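 also: probe is biotinylated aNog protein used at 0.15 µg/mL for 1 h at 4 C; z-score combines 667 nm fluorescence of each spot with its signal to noise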
# [19] = target: Torsin-1A-interacting protein 1 (Homo sapiens) (UniProt Q5JTV8); assay: LAP1 binders from COS7 cell lysate, primary screen, small-molecule microarray, 635/667 nm fluorescence (AID 1116); details: COS7-hLAP1 lysate binding, 635 nm fluorescence, higher = more signal
# [20] = target: Alpha-bungarotoxin (Bungarus multicinctus) (UniProt P60615); assay: alpha-bungarotoxin binders on microarray, profiling panel, artefact control for SMM control protein annotation, biochemical, small-molecule microarray, Alexa647 label, 635/667 nm fluorescence (AID 1117); details: alpha-BTX-A647 binding fluorescence, higher = more signal
# Chain of Alpha-bungarotoxin (Bungarus multicinctus) (P60615 whole entry, looked up): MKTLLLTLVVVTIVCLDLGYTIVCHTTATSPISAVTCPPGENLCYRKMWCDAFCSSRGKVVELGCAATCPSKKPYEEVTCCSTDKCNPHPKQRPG
# Chain of Epidermal growth factor receptor (Homo sapiens) (P00533 whole entry, looked up): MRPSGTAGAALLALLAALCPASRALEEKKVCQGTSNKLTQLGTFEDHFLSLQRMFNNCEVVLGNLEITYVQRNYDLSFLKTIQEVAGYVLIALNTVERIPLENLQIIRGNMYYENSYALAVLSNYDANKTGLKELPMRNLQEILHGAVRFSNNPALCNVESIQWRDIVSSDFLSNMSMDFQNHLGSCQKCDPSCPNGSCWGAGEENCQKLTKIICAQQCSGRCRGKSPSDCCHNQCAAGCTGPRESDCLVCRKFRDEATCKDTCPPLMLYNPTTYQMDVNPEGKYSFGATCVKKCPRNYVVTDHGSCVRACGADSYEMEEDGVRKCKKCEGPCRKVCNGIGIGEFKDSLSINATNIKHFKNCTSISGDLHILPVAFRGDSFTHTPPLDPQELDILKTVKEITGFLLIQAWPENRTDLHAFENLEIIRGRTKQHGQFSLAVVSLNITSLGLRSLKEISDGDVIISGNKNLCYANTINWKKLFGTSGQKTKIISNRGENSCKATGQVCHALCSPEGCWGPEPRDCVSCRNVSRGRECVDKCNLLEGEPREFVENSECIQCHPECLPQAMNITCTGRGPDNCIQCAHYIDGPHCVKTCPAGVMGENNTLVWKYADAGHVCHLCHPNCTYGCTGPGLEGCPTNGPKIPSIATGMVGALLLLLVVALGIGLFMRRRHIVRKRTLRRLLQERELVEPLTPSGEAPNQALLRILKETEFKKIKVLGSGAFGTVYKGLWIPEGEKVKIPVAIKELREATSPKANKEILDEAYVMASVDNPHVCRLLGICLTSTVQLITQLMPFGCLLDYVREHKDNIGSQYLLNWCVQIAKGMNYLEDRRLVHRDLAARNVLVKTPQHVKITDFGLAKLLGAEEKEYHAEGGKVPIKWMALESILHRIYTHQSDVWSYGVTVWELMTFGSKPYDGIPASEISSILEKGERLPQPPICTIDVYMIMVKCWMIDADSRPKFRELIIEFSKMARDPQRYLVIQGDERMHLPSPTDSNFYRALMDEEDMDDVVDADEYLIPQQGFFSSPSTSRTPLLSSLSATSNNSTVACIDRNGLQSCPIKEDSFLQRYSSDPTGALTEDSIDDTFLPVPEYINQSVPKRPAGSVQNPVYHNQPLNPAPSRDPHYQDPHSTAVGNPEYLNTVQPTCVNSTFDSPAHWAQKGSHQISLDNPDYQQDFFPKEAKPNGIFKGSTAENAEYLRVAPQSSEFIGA
# Chain of Follistatin-related protein 3 (Homo sapiens) (O95633 whole entry, looked up): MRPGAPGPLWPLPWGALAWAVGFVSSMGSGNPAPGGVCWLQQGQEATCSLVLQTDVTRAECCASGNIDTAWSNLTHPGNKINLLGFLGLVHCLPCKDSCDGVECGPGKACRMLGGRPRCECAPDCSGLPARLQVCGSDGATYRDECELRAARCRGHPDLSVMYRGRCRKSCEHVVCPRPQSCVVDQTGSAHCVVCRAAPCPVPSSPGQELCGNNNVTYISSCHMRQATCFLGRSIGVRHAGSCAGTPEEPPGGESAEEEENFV
# Chain of Dickkopf-related protein 1 (Homo sapiens) (O94907 whole entry, looked up): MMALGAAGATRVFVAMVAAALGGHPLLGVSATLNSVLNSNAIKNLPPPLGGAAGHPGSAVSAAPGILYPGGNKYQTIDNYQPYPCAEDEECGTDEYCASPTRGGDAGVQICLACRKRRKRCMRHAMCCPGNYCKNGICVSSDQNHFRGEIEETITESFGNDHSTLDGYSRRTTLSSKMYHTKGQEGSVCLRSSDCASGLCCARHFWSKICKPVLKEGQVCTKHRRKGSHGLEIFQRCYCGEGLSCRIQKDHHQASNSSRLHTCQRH
# Chain of Fibroblast growth factor 10 (Homo sapiens) (O15520 whole entry, looked up): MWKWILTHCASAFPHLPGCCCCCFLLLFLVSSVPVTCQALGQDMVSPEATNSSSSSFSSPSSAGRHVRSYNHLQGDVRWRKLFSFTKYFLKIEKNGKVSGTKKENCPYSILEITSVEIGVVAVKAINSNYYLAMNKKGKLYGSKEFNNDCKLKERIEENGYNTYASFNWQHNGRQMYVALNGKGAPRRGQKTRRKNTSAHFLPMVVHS
# Chain of Torsin-1A-interacting protein 1 (Homo sapiens) (Q5JTV8 whole entry, looked up): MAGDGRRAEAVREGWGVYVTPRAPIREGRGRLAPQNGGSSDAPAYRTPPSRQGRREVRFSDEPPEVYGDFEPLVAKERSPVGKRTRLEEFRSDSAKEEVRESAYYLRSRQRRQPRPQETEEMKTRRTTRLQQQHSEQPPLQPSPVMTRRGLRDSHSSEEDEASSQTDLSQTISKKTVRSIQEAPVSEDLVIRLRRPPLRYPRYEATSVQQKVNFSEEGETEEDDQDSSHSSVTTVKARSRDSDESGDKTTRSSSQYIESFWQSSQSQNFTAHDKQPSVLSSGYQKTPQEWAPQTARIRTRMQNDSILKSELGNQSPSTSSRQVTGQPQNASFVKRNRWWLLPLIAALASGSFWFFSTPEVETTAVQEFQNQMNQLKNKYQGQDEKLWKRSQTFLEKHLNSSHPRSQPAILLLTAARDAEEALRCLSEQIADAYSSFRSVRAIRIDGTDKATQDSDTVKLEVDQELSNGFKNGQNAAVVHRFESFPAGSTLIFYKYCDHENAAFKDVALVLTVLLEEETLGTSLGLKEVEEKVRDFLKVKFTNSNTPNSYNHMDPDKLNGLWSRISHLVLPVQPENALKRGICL
# Chain of Left-right determination factor 2 (Homo sapiens) (O00292 whole entry, looked up): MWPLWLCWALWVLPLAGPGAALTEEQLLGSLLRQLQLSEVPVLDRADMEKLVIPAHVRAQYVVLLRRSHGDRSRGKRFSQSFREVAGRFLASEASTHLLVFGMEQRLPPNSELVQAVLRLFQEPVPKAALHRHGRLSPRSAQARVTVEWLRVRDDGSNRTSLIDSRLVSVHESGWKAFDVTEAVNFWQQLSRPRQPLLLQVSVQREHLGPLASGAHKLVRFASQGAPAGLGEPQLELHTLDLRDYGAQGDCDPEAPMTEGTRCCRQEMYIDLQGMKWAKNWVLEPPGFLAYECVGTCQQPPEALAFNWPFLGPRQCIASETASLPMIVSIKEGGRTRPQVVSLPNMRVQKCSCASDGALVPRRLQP
Structure (SMILES),composite z-score [1],composite z-score [2],composite z-score [3],z-score [4],composite z-score [5],composite z-score [6],composite z-score [7],composite z-score [8],composite z-score [9],composite z-score [10],composite z-score [11],z-score [12],composite z-score [13],composite z-score [14],composite z-score [15],composite z-score [16],composite z-score [17],composite z-score [18],composite z-score [19],composite z-score [20]
CO[C@H]1O[C@H](CO)[C@@H](OC(=O)CCc2ccccc2)[C@@H]2OC(=O)[C@H](Cc3ccccc3)C/C=C/C[C@@H](Cc3ccccc3)C(=O)O[C@@H]12,0.489,-0.332,0.268,-0.87 (inactive),-0.135,-1.24,-0.938,-0.861,-0.844,1.17,-0.673,-1.31,-0.0637,-0.879,-0.123,-0.106,-0.471,0.248,0.108,-0.75
NCCCCCCNC(=O)[C@@H]1C[C@@H]2C(=O)N[C@@H](Cc3ccccc3)C(=O)N2[C@@H]1c1ccc(O)cc1,0.791,0.678,0.709,-0.573 (inactive),0.25,0.717,0.0626,0.367,0.627,1.15,1.12,0.355,0.093,2,1.32,-0.11,0.318,0.075,0.526,1.3
O=C(NO)[C@]1(Cc2ccccc2)N=C(c2ccc(OCCCO)cc2)O[C@@H]1c1ccccc1,1.3,0.256,0.694,-4.02 (inactive),-0.227,-0.371,-0.637,0.262,-0.546,-0.169,-0.281,-1.73,-0.79,-0.271,0.309,-0.377,0.157,0.168,0.395,2.41
CC(C)(C)OC(=O)CC[C@]1(C(=O)NCc2ccccc2)COC(c2ccc(OCCCO)cc2)=N1,1.31,1.07,1.21,-0.264 (inactive),0.361,0.319,-0.716,-0.334,-1.17,0.469,0.326,-0.605,-0.632,0.98,1.11,-0.001,-0.138,1.31,2.07,2.47
COC(=O)C1=CC(c2ccc(CO)cc2)=CC(C2CC2)N(C)C=C1C(=O)OC (stereo not given),1.97,0.341,0.542,-1.93 (inactive),0.17,-0.373,-0.125,-0.172,0.466,0.606,-0.139,-0.748,-0.246,1.52,0.454,-0.0179,0.111,0.407,2.82,3.09
C=CCN1C(=O)[C@@]2(O[C@@H](CCn3cc(CCO)nn3)[C@H]([Si](C)(C)c3ccc(OC)cc3)[C@H]2C)c2cc(NC(=O)c3ccc(OC)cc3)ccc21,1.18,0.0251,0.113,-0.654 (inactive),0.402,0.546,0.283,0.571,0.493,1.32,0.988,-3.92,0.415,0.317,0.33,0.0205,-0.0035,-0.056,0.403,1.54
C=CCNC(=O)[C@@H]1[C@H]2C(=O)O[C@H](c3ccccc3)[C@H](c3ccccc3)N2[C@H](c2ccc(O)cc2)[C@@]12C(=O)Nc1ccc(C#Cc3ccc(OC)cc3)cc12,0.775,0.74,0.273,-0.934 (inactive),0.564,1.26,0.312,0.961,0.389,0.311,0.927,-2.67,0.239,1.61,0.941,-0.0236,1.03,-0.274,1.02,2.75
CCOC(=O)C[C@H]1[C@H](OC(=O)c2ccc(C(=O)c3ccccc3)cc2)[C@@H](NC(=O)Cc2ccc(OC)cc2)c2cc(OCCCO)ccc2N1C(=O)Cc1ccc(OC)cc1,0.276,0.676,0.949,-1.52 (inactive),0.371,0.283,-0.137,0.321,-0.177,0.962,1.06,-1.06,0.39,1.31,0.655,-0.0643,-0.156,1.1,0.743,0.978
CC(C)C(=C=CC[C@@H](O)c1ccc(CO)o1)CCO,1.78,-0.2,-0.479,-0.493 (inactive),0.9,0.367,-0.171,0.197,0.39,1.08,0.185,-0.744,0.0308,-0.108,-0.13,-0.178,-0.123,0.0954,0.42,0.205
CCOC(=O)C[C@H]1[C@H](OC(=O)c2ccc(-c3ccccc3)cc2)[C@@H](NC(=O)c2ccccc2)c2cc(OCCCO)ccc2N1C(=O)c1ccccc1,0.204,0.462,0.47,-2.01 (inactive),0.767,0.66,-0.0664,0.235,-0.188,-0.649,1.11,-1.58,0.394,2.04,1.2,-0.0718,0.275,0.165,0.67,1.09
C=CCN1C(=O)[C@]2(O[C@H](CCn3cc([C@H](O)c4ccccc4)nn3)[C@@H]([Si](C)(C)c3ccc(OC)cc3)[C@@H]2C)c2cc(N3CCOC3=O)ccc21,0.147,-0.228,0.0778,-2.35 (inactive),-0.57,0.387,-0.754,-0.577,-0.272,0.147,0.724,-3.64,-0.69,-0.169,-0.367,-0.16,-0.043,-0.176,0.525,0.479
